Laboratory results reported in PubChem BioAssay (Tox21).
Records with an inconclusive call do not appear. Calls of active or inactive are those of the source. Unless noted, calls come from the whole dose curve; as a rule, active = well fitted curve in the direction sought with a large enough effect in the repeat runs; inconclusive = weak or mixed curves; inactive = no such curve, though single readings can be large; an effect the other way counts as inactive or inconclusive.

Tests used:
[1] = qHTS assay to identify small molecule agonists of the estrogen receptor alpha (ER-alpha) signaling pathway in the presence of an antagonist - cell viability counter screen (AID 1259386);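 note: series mostly up to about 92 µM; cells exposed to compounds for 22 h at 37 °C before the viability read; nearly all actives have a fitted effect of over 30% in size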
Method in brief: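 Using estrogen-depleted VM7Luc4E2 cells, the 15-concentration compound series was applied together with 10.0nM ICI-182,780 and incubated 22hr at 37C/5% CO2. Cell viability was then scored by CellTiter-Fluor.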

[2] = qHTS assay to identify small molecule antagonists of the progesterone receptor (PR) signaling pathway - cell viability counter screen (AID 1346798); note: series mostly up to about 92 µM; nearly all actives have a fitted effect of over 50% in size
Method in brief: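 In the same plates used for the beta-lactamase readout, cell viability of compound- and R5020-treated PR-UAS-bla HEK293T cells (16 hr, 37C) was assessed by CellTiter-Glo luminescence.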

[3] = qHTS assay to identify small molecule agonists of the progesterone receptor (PR) signaling pathway - cell viability counter screen (AID 1346799; calls by dose curve; note: nearly all actives have a fitted effect of over 45% in size)
Method in brief: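 Multiplexed viability read: CellTiter-Glo luminescence, 30 min RT, following LiveBLAzer FRET measurement on PR-UAS-bla HEK293T cells exposed to compounds 16 hr.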

[4] = qHTS assay to identify small molecule antagonists of the TGF-beta/Smad signaling pathway - cell viability counter screen (AID 1346824); note: nearly all actives have a fitted effect of over 50% in size
Method in brief: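 SBE-bla HEK 293T cells, incubated overnight, then compound plus 0.25 ng/mL TGF-beta1 (stock added) for 5 hr at 37 C. Viability was read in the same wells by CellTiter-Glo luminescence after 30 min at room temperature.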

[5] = qHTS assay to identify small molecule agonists of the TGF-beta/Smad signaling pathway - cell viability counter screen (AID 1346829); note: top concentration of the series differs between compounds; nearly all actives have a fitted effect of over 45% in size
Method in brief: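 SBE-bla HEK 293T cells plated overnight, compound exposure 5 hr at 37 C. Viability read in the same wells by CellTiter-Glo luminescence after 30 min at room temperature, following the beta-lactamase read.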

[6] = qHTS assay to identify small molecule agonists of the TGF-beta/Smad signaling pathway (AID 1346859; active = well fitted activation curve with a large enough effect in the signal ratio in the repeat runs, not every such curve was filed as active; the % refers to the signal ratio; note: series mostly up to about 77 µM)
Method in brief: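 Screening used HEK 293T SBE-bla cells at 4,000/well. Test agents: 5 hr, 37 C. Detection: FRET substrate, 2 hr RT, then excitation 405 nm with emissions at 460 and 530 nm.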

[7] = molecular target: Thyrotropin-releasing hormone receptor (Homo sapiens) (UniProt P34981); assay: qHTS assay to identify small molecule antagonists of the thyrotropin-releasing hormone receptor (TRHR) signaling pathway (AID 1346877; active = well fitted inhibition curve with a large enough effect in the repeat runs, not every such curve was filed as active; note: series mostly up to about 51 µM)
Thyrotropin-releasing hormone receptor (Homo sapiens), sequence (P34981 whole entry, looked up): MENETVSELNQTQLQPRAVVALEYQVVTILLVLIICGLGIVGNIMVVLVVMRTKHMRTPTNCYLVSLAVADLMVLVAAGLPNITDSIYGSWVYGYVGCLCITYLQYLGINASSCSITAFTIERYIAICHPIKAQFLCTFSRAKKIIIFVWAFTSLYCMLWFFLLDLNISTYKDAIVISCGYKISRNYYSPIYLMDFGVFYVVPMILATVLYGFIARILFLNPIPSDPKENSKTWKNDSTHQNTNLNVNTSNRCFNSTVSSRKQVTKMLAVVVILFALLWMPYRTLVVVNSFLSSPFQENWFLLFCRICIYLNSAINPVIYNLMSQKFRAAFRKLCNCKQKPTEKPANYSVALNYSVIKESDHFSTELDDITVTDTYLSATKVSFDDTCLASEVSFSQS
Method in brief: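 Calcium signal in dye-loaded TRHR/HEK293 cells; compounds added 5 min before TRH (1 nM final); fluorescence monitored 3 min at 1 s steps.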

[8] = molecular target: Thyrotropin-releasing hormone receptor (Homo sapiens) (UniProt P34981); assay: qHTS assay to identify small molecule agonists of the thyrotropin-releasing hormone receptor (TRHR) signaling pathway (AID 1346891; calls by dose curve; note: potency is the fitted concentration of half-maximal effect; for activation: series mostly up to about 58 µM)
Method in brief: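 Readout was intracellular calcium fluorescence in TRHR-Hek293 cells. Cells were incubated 18 h, dye-loaded 2 h at 37 °C, and treated with compound in agonist mode.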

[9] = Human pregnane X receptor (PXR) small molecule agonists, qHTS cell viability counter screen (AID 1346977); note: nearly all actives have a fitted effect of over 50% in size
Method in brief: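 In each well, the PXR reporter HepG2 line was checked for viability: CellTiter-Fluor reagent added 23hr post-dosing, fluorescence read after 1hr incubation at 37C.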

[10] = Caspase-3/7 induction in HepG2 cells by small molecules, qHTS assay (AID 1346978); note: nearly all actives have a fitted effect of over 15% in size
Method in brief: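 Wild-type HepG2 cells, 2,000/well, settled 5 hr at 37 C and 5% CO2, then compound-treated for 17 hr; caspase-3/7 activity read by luminescent Caspase-Glo 3/7 after 30 min at room temperature.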

[11] = Caspase-3/7 induction in CHO-K1 cells by small molecules, qHTS assay (AID 1346980); note: nearly all actives have a fitted effect of over 15% in size
Method in brief: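 Wild-type CHO-K1 cells exposed to compounds for 17hr at 37 C, 5% CO2. Caspase-3/7 activity then measured by Caspase-Glo 3/7 luminescence after 30min at room temperature.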

[12] = Caspase-3/7 induction in HepG2 cells by small molecules, qHTS cell viability counter screen (AID 1346981); note: series mostly up to about 92 µM; nearly all actives have a fitted effect of over 30% in size
Method in brief: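 After a 5-hr attachment period at 37 C and 5% CO2, wild-type HepG2 cells received compounds in DMSO. Sixteen hours later CellTiter-Fluor was dispensed and the fluorescent signal quantified after a further hour.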

[13] = molecular target: Nuclear receptor subfamily 1 group I member 2 (Homo sapiens) (UniProt O75469); assay: Human pregnane X receptor (PXR) small molecule agonists, qHTS assay (AID 1346982); note: nearly all actives have a fitted effect of over 35% in size; note: potency is the fitted concentration of half-maximal effect
Nuclear receptor subfamily 1 group I member 2 (Homo sapiens), sequence (O75469 whole entry, looked up): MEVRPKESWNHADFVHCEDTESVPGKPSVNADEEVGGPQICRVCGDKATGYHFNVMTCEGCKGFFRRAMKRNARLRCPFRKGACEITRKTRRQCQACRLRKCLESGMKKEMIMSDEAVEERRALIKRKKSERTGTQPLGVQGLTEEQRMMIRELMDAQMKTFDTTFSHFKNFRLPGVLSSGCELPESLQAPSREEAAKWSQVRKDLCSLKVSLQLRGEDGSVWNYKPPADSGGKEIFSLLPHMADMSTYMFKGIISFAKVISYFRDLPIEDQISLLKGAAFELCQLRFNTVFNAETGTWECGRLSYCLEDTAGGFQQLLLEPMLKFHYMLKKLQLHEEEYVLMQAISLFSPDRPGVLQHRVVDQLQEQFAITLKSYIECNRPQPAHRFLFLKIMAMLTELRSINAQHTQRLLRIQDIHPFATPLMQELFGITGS
Method in brief: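 Tox21 qHTS; PXR-Luc HepG2; compounds pinned from DMSO; 24 hr, 37 C; ONE-Glo luciferase detection, 30 min room temperature.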

[14] = molecular target: Cytochrome P450 2D6 (Homo sapiens) (UniProt P10635); assay: Cytochrome P450 Family 2 Subfamily D Member 6 (CYP2D6) small molecule antagonists: luciferase reporter qHTS assay (AID 1671196); note: nearly all actives have a fitted effect of over 50% in size; note: potency is the fitted concentration of half-maximal effect
Cytochrome P450 2D6 (Homo sapiens), sequence (P10635 whole entry, looked up): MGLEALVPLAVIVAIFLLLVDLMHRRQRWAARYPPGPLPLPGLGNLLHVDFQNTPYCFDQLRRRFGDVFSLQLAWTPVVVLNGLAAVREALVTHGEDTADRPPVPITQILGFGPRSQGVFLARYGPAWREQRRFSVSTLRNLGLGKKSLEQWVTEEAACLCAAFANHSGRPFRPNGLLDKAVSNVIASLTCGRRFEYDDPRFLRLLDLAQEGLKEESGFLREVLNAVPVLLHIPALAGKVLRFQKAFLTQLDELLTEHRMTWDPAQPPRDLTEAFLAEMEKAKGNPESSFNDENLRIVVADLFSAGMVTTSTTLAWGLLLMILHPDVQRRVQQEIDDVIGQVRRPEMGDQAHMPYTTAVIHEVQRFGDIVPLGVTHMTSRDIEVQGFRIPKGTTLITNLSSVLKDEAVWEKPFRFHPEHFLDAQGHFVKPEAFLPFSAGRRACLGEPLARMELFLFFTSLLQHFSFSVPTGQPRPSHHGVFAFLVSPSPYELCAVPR
Method in brief: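 Room-temperature luminescent CYP2D6 activity assay: compound preincubated 10 min with enzyme–substrate mix, NADPH-initiated reaction 1 h, detection reagent 20 min before reading.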

[15] = molecular target: Progesterone receptor (Homo sapiens) (UniProt P06401); assay: qHTS assay to identify small molecule antagonists of the progesterone receptor (PR) signaling pathway (AID 1346795; active = well fitted inhibition curve with a large enough effect in the signal ratio in the repeat runs, not every such curve was filed as active; the % refers to the signal ratio)
Progesterone receptor (Homo sapiens), sequence (P06401 whole entry, looked up): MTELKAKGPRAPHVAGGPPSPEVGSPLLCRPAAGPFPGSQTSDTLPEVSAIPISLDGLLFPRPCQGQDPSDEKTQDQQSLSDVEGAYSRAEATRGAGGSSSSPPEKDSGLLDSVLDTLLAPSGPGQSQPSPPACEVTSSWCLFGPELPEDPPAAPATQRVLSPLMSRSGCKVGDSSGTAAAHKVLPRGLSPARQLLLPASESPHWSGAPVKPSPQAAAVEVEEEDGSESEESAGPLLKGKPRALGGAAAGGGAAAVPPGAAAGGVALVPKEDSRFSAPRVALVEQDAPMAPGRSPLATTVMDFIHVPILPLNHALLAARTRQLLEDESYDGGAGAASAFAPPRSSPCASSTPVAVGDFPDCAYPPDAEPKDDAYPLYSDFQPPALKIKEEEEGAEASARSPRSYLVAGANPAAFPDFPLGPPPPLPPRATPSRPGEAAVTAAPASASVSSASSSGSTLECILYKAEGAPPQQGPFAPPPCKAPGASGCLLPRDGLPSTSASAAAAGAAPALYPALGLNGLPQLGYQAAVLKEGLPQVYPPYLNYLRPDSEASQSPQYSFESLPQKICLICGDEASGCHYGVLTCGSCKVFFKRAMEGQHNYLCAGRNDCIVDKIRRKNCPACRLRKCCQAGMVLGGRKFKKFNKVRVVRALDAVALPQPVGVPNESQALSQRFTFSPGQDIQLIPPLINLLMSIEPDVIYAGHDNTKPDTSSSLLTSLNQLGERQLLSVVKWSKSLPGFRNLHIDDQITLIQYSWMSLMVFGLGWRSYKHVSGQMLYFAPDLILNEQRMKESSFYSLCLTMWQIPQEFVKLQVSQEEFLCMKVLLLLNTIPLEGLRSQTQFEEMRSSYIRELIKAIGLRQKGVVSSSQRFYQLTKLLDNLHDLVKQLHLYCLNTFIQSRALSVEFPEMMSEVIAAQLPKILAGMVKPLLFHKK
Method in brief: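 Stimulus R5020 at 1 nM final; cells HEK293T PR-UAS-bla; medium with 2% charcoal-stripped FBS; compound exposure 16 hr at 37C, 5% CO2; detection by FRET beta-lactamase substrate, 2 hr, room temperature.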

[16] = Caspase-3/7 induction in CHO-K1 cells by small molecules, qHTS cell viability counter screen (AID 1346979); note: nearly all actives have a fitted effect of over 35% in size
Method in brief: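 Following a 5hr settling period, CHO-K1 cells at 1,500 per well received DMSO-dissolved compounds. Cell viability was quantified 16hr later by CellTiter-Fluor fluorescence, measured after 1hr with reagent at 37C.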

[17] = molecular target: Nuclear receptor subfamily 1 group I member 2 (Homo sapiens) (UniProt O75469); assay: CYP3A4 induction through human pregnane X receptor (PXR) by small molecules, qHTS assay (AID 1346984); note: nearly all actives have a fitted effect of over 40% in size
Method in brief: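 Cells (DPX-2; HepG2 with PXR element plus CYP3A4-promoter luciferase) settled 5hr, then were treated 24hr at 37C. A 3hr, 3uM-final Luciferin-IPA step preceded luminescence measurement with One-Glo.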

[18] = molecular target: Nuclear receptor subfamily 1 group I member 2 (Homo sapiens) (UniProt O75469); assay: Human pregnane X receptor (PXR) activation by small molecules, qHTS assay (AID 1346985); note: nearly all actives have a fitted effect of over 40% in size; note: potency is the fitted concentration of half-maximal effect
Method in brief: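 DPX-2 cells (HepG2 co-transfected with a PXR response element and a CYP3A4-promoter luciferase construct) were seeded at 2,000 per well, rested 5 hr at 37C, then exposed to DMSO-dissolved compounds for 24 hr. Activation was read as luciferase luminescence.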

[19] = molecular target: Nuclear receptor subfamily 1 group I member 2 (Rattus norvegicus) (UniProt Q9R1A7); assay: Rat pregnane X receptor (rPXR) activation by small molecules, qHTS assay (AID 1346983); settings: rPXR luciferase reporter cells, One-Glo luminescence, 24 h; max activation: hits give high values; note: nearly all actives have a fitted effect of over 20% in size
Nuclear receptor subfamily 1 group I member 2 (Rattus norvegicus), sequence (Q9R1A7 whole entry, looked up): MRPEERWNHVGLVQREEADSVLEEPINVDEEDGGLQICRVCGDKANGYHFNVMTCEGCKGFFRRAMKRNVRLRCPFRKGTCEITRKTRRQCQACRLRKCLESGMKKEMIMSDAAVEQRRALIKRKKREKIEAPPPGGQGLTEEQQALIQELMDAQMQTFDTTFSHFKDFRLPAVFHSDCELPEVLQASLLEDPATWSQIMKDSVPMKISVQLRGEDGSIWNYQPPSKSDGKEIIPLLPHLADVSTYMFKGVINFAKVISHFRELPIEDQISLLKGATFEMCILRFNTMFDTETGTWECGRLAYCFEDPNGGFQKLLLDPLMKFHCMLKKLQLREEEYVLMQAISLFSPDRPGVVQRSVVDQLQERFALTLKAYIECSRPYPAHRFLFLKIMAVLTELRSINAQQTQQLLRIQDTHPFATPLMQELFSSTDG
Method in brief: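 Cell-based rPXR activation assay: rPXR cells, 2,000 per well, rested 5hr at 37 C, then exposed to compounds in DMSO for 24 hr at 37 C. Luciferase activity read by One-Glo luminescence after 30 min at room temperature.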
% is set by controls: 0 for no effect and ±100 for the full control effect.

COc1ccc(C(C)=O)cc1
inactive: Potency [1] | Potency [2] | Potency [3] | Potency [4] | Potency [5] | outcome [6] | outcome [7] | Potency [8] | Potency [9] | outcome [10] | Potency [11] | Potency [12] | Potency [13] | Potency [14]

CCCCCCCCCC(=O)OCC
inactive: Potency [1] | Potency [15] | Potency [2] | Potency [3] | Potency [4] | Potency [5] | outcome [6] | Potency [9] | Potency [11] | Potency [12] | Potency [13] | Potency [14]

CCCC(C)C
inactive: Potency [1] | Potency [15] | Potency [4] | Potency [5] | outcome [6] | outcome [7] | Potency [8] | Potency [9] | outcome [10] | Potency [16] | Potency [11] | Potency [12] | Potency [14]

COc1ccc2[nH]c(S(=O)Cc3ncc(C)c(OC)c3C)nc2n1 (stereo unspecified)
inactive: Potency [1] | Potency [15] | Potency [4] | Potency [5] | outcome [6] | outcome [7] | Potency [9] | outcome [10] | Potency [11] | Potency [12] | Potency [17]
active: Potency [18] 25.1 µM

N#CCCNCCC#N
inactive: Potency [1] | Potency [15] | Potency [2] | Potency [4] | Potency [5] | outcome [6] | outcome [7] | Potency [8] | Potency [9] | outcome [10] | Potency [16] | Potency [11] | Potency [12] | Potency [13] | Potency [14]

Cn1c(NCCN(CCO)CCCc2ccc([N+](=O)[O-])cc2)cc(=O)n(C)c1=O
inactive: Potency [1] | Potency [2] | Potency [3] | Potency [4] | Potency [5] | outcome [6] | outcome [7] | Potency [8] | Potency [9] | outcome [10] | Potency [16] | Potency [11] | Potency [12] | Potency [13] | max activation [19] -2.3% | Potency [17] | Potency [18]

COc1ccc(OC)c(OC)c1
inactive: Potency [1] | Potency [2] | Potency [3] | Potency [4] | Potency [5] | outcome [6] | outcome [7] | Potency [8] | Potency [9] | outcome [10] | Potency [16] | Potency [11] | Potency [12] | Potency [13] | Potency [14]

CC(=O)NCCCS(=O)(=O)O
inactive: Potency [1] | Potency [2] | Potency [3] | Potency [4] | Potency [5] | outcome [6] | outcome [7] | Potency [9] | outcome [10] | Potency [11] | Potency [12] | Potency [13] | max activation [19] -4.66% | Potency [17] | Potency [18] | Potency [14]
active: Potency [8] 11.9 µM

CC(Cc1cccc(C(F)(F)F)c1)NCCOC(=O)c1ccccc1 (stereo unspecified)
active: Potency [14] 0.0977 µM
inactive: Potency [1] | Potency [15] | Potency [2] | Potency [3] | Potency [4] | Potency [5] | outcome [6] | Potency [11] | Potency [12] | Potency [13] | max activation [19] -0.287% | Potency [17] | Potency [18]

CCCc1ccccc1
inactive: Potency [1] | Potency [2] | Potency [3] | Potency [4] | Potency [5] | outcome [6] | outcome [7] | Potency [9] | Potency [16] | Potency [12] | Potency [13] | Potency [14]

COC(=O)C(C)=O
inactive: Potency [1] | Potency [15] | Potency [2] | Potency [3] | Potency [4] | Potency [5] | outcome [6] | outcome [7] | Potency [8] | Potency [9] | Potency [16] | Potency [11] | Potency [12] | Potency [13] | Potency [14]

CC(C(=O)O)c1ccc(C(=O)c2ccccc2)s1 (stereo unspecified)
active: Potency [13] 15 µM
inactive: Potency [1] | Potency [15] | Potency [2] | Potency [3] | Potency [4] | Potency [5] | outcome [7] | Potency [8] | Potency [9] | outcome [10] | Potency [16] | Potency [11] | Potency [12] | max activation [19] 13.7% | Potency [17] | Potency [18] | Potency [14]

C=CC(=O)OCCOC(=O)CCC(=O)O
inactive: Potency [1] | Potency [15] | Potency [2] | Potency [3] | Potency [4] | Potency [5] | outcome [6] | outcome [7] | Potency [8] | Potency [9] | outcome [10] | Potency [16] | Potency [11] | Potency [13] | Potency [14]

CC1=CCC(C(C)C)C=C1 (stereo unspecified)
inactive: Potency [1] | Potency [15] | Potency [2] | Potency [4] | Potency [5] | outcome [6] | Potency [9] | outcome [10] | Potency [16] | Potency [11] | Potency [12]
active: Potency [13] 30.6 µM | Potency [14] 71 µM

Cc1ncsc1CCO
inactive: Potency [1] | Potency [2] | Potency [3] | Potency [4] | Potency [5] | outcome [6] | outcome [7] | Potency [8] | Potency [9] | outcome [10] | Potency [16] | Potency [11] | Potency [12] | Potency [14]
